Data reported in PubChem BioAssay AID463165 (Johns Hopkins Ion Channel Center, 2010).
In all, about 310,000 compounds went through this assay and about 1,400 (0.45%) were called active. This is one part of a sample in which actives are shown more often than they occur.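 Rule for the calls: active = B-score, a plate-corrected calcium signal, over three deviations above library mean, with baseline fluorescence within five deviations of library mean; inactive = the rest.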

Each compound was assayed against Regulator of G-protein signaling 4 (Homo sapiens) (UniProt P49798) (assay: blockers of RGS4 function in M3R calcium signaling – cell-based, HEK293 M3R inducible RGS4, calcium flux, primary screen (AID 463165;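 note: RGS4 expression induced by doxycycline in cells with stable M3 receptor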;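 for B-score: B-score is computed from the integrated fluorescence ratio over baseline after carbachol; higher B-score means a larger calcium signal and so more RGS4 inhibition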)). Details: Fluo-4 calcium flux, at 10 µM, triggered by carbachol at its EC20; hits give high values.
Sequence of Regulator of G-protein signaling 4 (Homo sapiens) (P49798 whole entry, looked up): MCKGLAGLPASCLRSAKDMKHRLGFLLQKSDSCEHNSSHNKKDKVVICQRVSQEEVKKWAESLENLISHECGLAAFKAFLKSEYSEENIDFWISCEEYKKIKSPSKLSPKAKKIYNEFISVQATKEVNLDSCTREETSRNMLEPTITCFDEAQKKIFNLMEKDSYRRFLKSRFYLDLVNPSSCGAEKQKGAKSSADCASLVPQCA

Structure (SMILES)	B-score
CCc1ccc(C2C(C#N)=C(N)N(N(C)C)C3=C2C(=O)CCC3)s1 (stereo unspecified)	inactive
C#CCOc1ccc(/C=C2/C(=O)ON=C2C)cc1OCC	6.2 (active)
COC(=O)N/N=C/c1cn(CCCOc2ccc(C)cc2)c2ccccc12	inactive
Cc1ccc(N/C=C/C(=O)c2ccccc2)cc1C	inactive
Cc1ccc(Sc2cc(N3CCOCC3)nc(-c3ccccc3)n2)cc1	8.43 (active)
Cc1nc2ccccc2c(=O)n1-c1ccc(NS(=O)(=O)c2ccc(F)cc2F)cc1	inactive
Nc1c(-c2ccc(F)cc2)cnn1C1CCS(=O)(=O)C1 (stereo unspecified)	inactive
CCc1nnc(NS(=O)(=O)c2ccc(NC(=S)NC(=O)/C=C/c3cccs3)cc2)s1	inactive
O=C(/C=C/c1ccc(N2CCOCC2)cc1)c1ccccc1	inactive
CS/C(=C\[N+](=O)[O-])Nc1ccc(C)cc1	inactive
CC(CC(=O)C1C(C)C=CCC1(C)C)NNC(N)=O (stereo unspecified)	inactive
O=C(CN1CCCCCC1)Nc1ccc(Cl)cc1F	inactive
CCOc1ccc(NC(=O)C/C(C)=N/NC(=O)Cc2cccs2)cc1	7.41 (active)
COc1ccccc1CN(C)C(=O)C1(c2ccc(Cl)cc2)CC1	inactive
COc1ccc(CN(C(=O)CSc2nnc(-c3ccc(OC)c(OC)c3)o2)c2ccc(F)cc2)cc1	inactive
COc1ccc(-c2csc(Cc3nc(O)cs3)n2)cc1	inactive
Cc1ccccc1CN1CCC(C(=O)Nc2ccc(Oc3cccnc3)cc2)CC1	inactive
COc1ccc(N2CCN(C(=O)COC(=O)c3cccc(S(=O)(=O)Nc4ccccc4OC)c3)CC2)cc1	inactive
O=C(Nc1ccccc1)OCc1cn(-c2ccc(Cl)cc2)nn1	inactive
CC(C)(C)Oc1ccccc1Nc1nc(NCCO)nc(N2CCCC2)n1	inactive
O=C(/C=C/c1cccc([N+](=O)[O-])c1)N1CCN(Cc2ccccc2)CC1	inactive

Structure (SMILES)	B-score
NC(=O)C1CCN(CC(O)CSc2ccc(F)cc2)CC1 (stereo unspecified)	inactive
O=C(O)C1C2CC2CN1C(=O)c1ccc(Cl)cc1Cl (stereo unspecified)	inactive
O=[N+]([O-])c1cc(Cl)cc(/C=N/NC(=S)Nc2cc(S(=O)(=O)N3CCOCC3)ccc2Cl)c1O	6.74 (active)
Cc1ccc(-c2csc(NC(=O)C3=COCCO3)n2)cc1C	9.56 (active)
COc1ccc(C(=O)/C=C/c2ccc(OC3CSC3)cc2)cc1	inactive
O=C(Nc1cccnc1)c1ccc(Cl)c([N+](=O)[O-])c1	inactive
COC(=O)c1ccc(Nc2ncnc3sccc23)cc1	inactive
COc1ccc(N2CCN(C(c3cc4ccc(C)cc4[nH]c3=O)c3nnnn3C3CCCC3)CC2)cc1 (stereo unspecified)	inactive
CCOc1ccc(/C=N/NC(=O)C(C)Sc2ccccn2)cc1OCC (stereo unspecified)	inactive
C=CCSc1nc2c(c(=O)[nH]1)C(C(C)C)C(C#N)=C(N)O2 (stereo unspecified)	7.64 (active)
CC1(C)Cc2c(C#N)c(SCc3nc4ccccc4[nH]3)nc(N3CCOCC3)c2CO1	inactive
Cc1cc(C)c2nc(-c3ccco3)cc(C(=O)O)c2c1	inactive
C[C@H](NC(=O)c1nc[nH]c1C(=O)NCC(=O)OC(C)(C)C)C(=O)OCc1ccccc1	inactive
C1=C(N2CCOCC2)/C(=C/c2nc3ccccc3[nH]2)CC1	5.95 (active)
CN(c1ccccc1)S(=O)(=O)c1cc(C(=O)Nc2nc3ccccc3[nH]2)ccc1Cl	inactive
C#CCOc1ccc(/C=C2/C(=O)NN(c3ccccc3)C2=O)cc1OC	7.25 (active)
COc1cc(/C=N/NC(=O)c2cccnc2)ccc1OC(=O)c1cccc(Br)c1	inactive
O=C(O)c1ccc2c(=O)n3c(nc2c1)/C(=C/c1ccc(OC(F)F)cc1OC(F)F)CC3	inactive
Nc1ccccc1SCc1cc([N+](=O)[O-])cc2c1OCOC2	inactive
O=C1N/C(=N\N=C\c2ccco2)SC1Cc1ccc(F)cc1 (stereo unspecified)	inactive
NC(=O)C1CCCN(CC(=O)N2CCN(c3ccccc3)CC2)C1 (stereo unspecified)	inactive

Structure (SMILES)	B-score
CCOC(=O)C1=C(CN2CCc3ccccc32)NC(=O)NC1c1ccc(Cl)cc1 (stereo unspecified)	inactive
CCc1nnc(NS(=O)(=O)c2ccc(NS(=O)(=O)c3ccccc3)cc2)s1	inactive
Cc1nc(-c2ccc(Cl)cc2)sc1C(=O)CBr	inactive
CC(C)(C)OC(=O)CNC(=O)c1[nH]cnc1C(=O)N[C@@H](Cc1ccccc1)C(=O)OCc1ccccc1	inactive
CC(=O)Nc1ccc(S(=O)(=O)Nc2nc(-c3ccc(C(C)(C)C)cc3)cs2)cc1	5.98 (active)
NC(=O)NC(=O)CSc1nc2cc([N+](=O)[O-])ccc2n1-c1cccc(C(F)(F)F)c1	inactive
Oc1ccccc1/C=N/n1c(-c2cccs2)n[nH]c1=S	inactive
COC(=O)Cn1cc(/C=C/[N+](=O)[O-])c2ccccc21	14.7 (active)
CCCc1nn(C)c2c(=O)[nH]c(-c3cc(S(N)(=O)=O)ccc3OCC)nc12	inactive
COc1ccc(CC(NC(C)=O)C(=O)NC2CCN(C(=O)Nc3ccc(C#N)cc3)CC2)cc1OC (stereo unspecified)	inactive
O=c1c(-c2cccc(Cl)c2)c[nH]n1-c1ccccc1	inactive
Oc1c(Cl)cc(Cl)cc1/C=N/c1ncn[nH]1	inactive
Cc1ccccc1OC(=O)Cn1c(C(F)(F)F)nc2ccccc21	inactive
COc1ccc(-c2cc(C(=O)N/N=C/c3cccnc3)c3ccccc3n2)c(OC)c1	inactive
CC(=O)C1C(c2cccc(Oc3ccccc3)c2)NC(=O)NC1(O)C(F)(F)F (stereo unspecified)	inactive
Cc1cc(N2CCOCC2)nc(-c2ccc(Br)cc2)n1	inactive
CCc1ccc(C2C(C#N)=C(N)N(N3CCOCC3)C3=C2C(=O)CC(C)(C)C3)s1 (stereo unspecified)	4.85 (active)
Nc1ccccc1SC(C[N+](=O)[O-])c1ccccc1 (stereo unspecified)	7 (active)
Oc1ccc(Br)cc1/C=N/Nc1ccccn1	inactive
Cc1nn(Cc2ccccc2)c2c1C(c1ccccc1)C(C#N)=C(N)O2 (stereo unspecified)	inactive
O=C(CN1C(=O)COc2ccc(Cl)cc21)N1CCOCC1	inactive

Structure (SMILES)	B-score
COc1cccc(OC)c1C(=O)Nc1ccc(Cc2ccncc2)cc1	inactive
COc1ccc(-c2csc(Nc3ccc(O)cc3)n2)cc1	8.75 (active)
Cc1cccc(N2C(=O)c3ccc(C(=O)Nc4cccc(C(=O)O)c4)cc3C2=O)c1	inactive
CC(=O)c1nn(-c2cccc(C(F)(F)F)c2)c(=O)[nH]c1=O	inactive
c1ccc(C[C@H]2CNCCN2CCC23CC4CC(CC(C4)C2)C3)cc1	6.17 (active)
O=C1CCCN1CCCNC(=S)Nc1ccc(F)c(Cl)c1	inactive
CC(OC(=O)CCc1nc(=O)c2ccccc2n1C)C(=O)NCc1ccc2c(c1)OCO2 (stereo unspecified)	inactive
COc1cc(/C=C2\SC(=O)NC2=O)ccc1OCc1ccc(Cl)nc1	inactive
CCOc1ccc(OCC)c(NC(=O)CCS(=O)(=O)c2ccc(C)cc2)c1	inactive
Cc1cccc(C)c1-n1c(C)cc(/C=C2\C(=O)NN(c3ccccc3)C2=O)c1C	inactive
Nc1ccc(-c2nnc(-c3ccccc3)o2)cc1	inactive
CCOCCCNC(=O)c1cc2c(=O)n3ccccc3nc2s1	inactive
Cc1noc(C)c1S(=O)(=O)Nc1cc(C(F)(F)F)ccc1N1CCOCC1	inactive
CC(C)c1nc(SCC(=O)Nc2cccc(C(=O)O)c2)c2c3c(sc2n1)CCCC3	5.64 (active)
CC(C)=CCCC1(C)C=Cc2c(ccc3c2[nH]c2cc(O)c(C)cc23)O1 (stereo unspecified)	inactive
Cc1c(NC(=O)c2coc(=O)c(Br)c2)c(=O)n(-c2ccccc2)n1C	8.99 (active)
COc1ccc(C(=O)CSc2nc(C)cc(C)n2)cc1[N+](=O)[O-]	inactive
O=C(Nc1ccc(F)cc1)N1CCCC(c2nc3c(nnn3Cc3ccccc3Cl)c(=O)[nH]2)C1 (stereo unspecified)	inactive
